Experimental data reported in PubChem BioAssay.
Where “and” joins values, the source holds several entries; their conditions need not be identical. Equal entries are not always repeated. Calls of active or inactive are those of the source.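 How the source made its calls, unless noted: active means compounds whose cell count with miR-34 switched on is under 0.7 times the count with it off; inactive means the rest.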

How the values were obtained:
[1] = P. berghei load reduction in hepatocytes – cell-based, HepG2, luciferase luminescence, HepG2 viability, primary screen (AID 624349; in the data active means parasite load remaining mostly below about 12%, no sharp cut-off; inactive means mostly above about 10%;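 further: 100% = mean of DMSO negative control wells on the same plate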); conditions: P. berghei liver stage in HepG2, luciferase luminescence, concentration not given here; parasite load remaining: stronger effect = lower value; viability: measured here: HepG2 viability without parasites
[2] = Wnt pathway potentiators raising nuclear beta-catenin – imaging, WNT3A-conditioned medium, mouse C2C12, NPC library, primary screen (AID 1117326; in the data active means nuclear beta-catenin stimulation mostly above about 4.2%, no sharp cut-off; inactive means mostly below about 10%; further: reference of the scale not given here); conditions: stronger effect = higher value
[3] = stimulators of insulin release from INS-1E, primary screen, cell-based, 5 mM glucose, NPC library (AID 1117329;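 active means compound raises insulin release from rat beta cells at 5 mM glucose, no numeric limit stated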; further: reference of the scale not given here); conditions: rat INS-1E insulin secretion, at 10 µM, stronger effect = higher value
[4] = growth inhibition of GSK3B-pretreated HCT116 cells – cell-based, CellTiter-Glo, 0.2 to 20 µM (AID 1117336;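 active means compounds lowering colon cancer cell viability after pretreatment blocking the GSK3B kinase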); conditions: HCT116 viability after GSK3B inhibitor, at 20 µM, stronger effect = higher value
[5] = inhibition of endothelial tube formation, primary screen, imaging, VEGF stimulated, CD31 staining, tube area, NPC library (AID 1117340;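 active means compound that reduces growth-factor-driven endothelial tube area in a mixed cell culture, no cutoff stated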); conditions: VEGF-stimulated ADSC/ECFC co-culture, at 10 µM, stronger effect = higher value
[6] = GLP1 release stimulators, primary, NCI-H716, NPC library (AID 1117341;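 active means compound raises GLP1 secretion from the human gut endocrine cells, with no numeric limit stated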; further: reference of the scale not given here); conditions: NCI-H716 cells, at 10 µM, stronger effect = higher value
[7] = HCT116 colon cancer cell growth inhibition, primary screen, CellTiter-Glo luminescence, NPC library (AID 1117342;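 active means compounds that lower survival of HCT116 colon cancer cells in the luminescence readout, no numeric limit stated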); conditions: at 20 µM (top of the series)
[8] = reduced SW480 viability measured with CellTiter-Glo, NPC library, primary (AID 1117343;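 active means compounds that lower viability of the colon cancer cells in the luminescence readout, with no numeric limit stated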); conditions: CellTiter-Glo luminescence; at 20 µM (top of the series) unless noted
[9] = NPC library primary testing for decreased DLD-1 cell viability via CellTiter-Glo (AID 1117346;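 active means compounds that lower survival of DLD-1 colon cancer cells in the luminescence readout, no cutoff given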); conditions: DLD-1 viability, CellTiter-Glo luminescence; at 20 µM (top of the series)
[10] = viability loss with induced miR-34 in A549 – imaging, A549 dox-inducible miR-34, nuclei and caspase counts, primary screen (AID 1347080); conditions: A549 miR-34 inducible, Hoechst nuclei count, 48 h
[11] = galactose survival enhancers in mitochondrial complex I cybrids – cell-based, galactose medium, ATP luminescence, primary screen (AID 1645843;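 active means z-score of at least 1.8 in each of two replicates, scored against plate mean and spread of sample wells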;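 further: positive z means more ATP and so rescue of galactose-driven cybrid death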); conditions: complex I mutant cybrid cells, 72 h, stronger effect = higher value
[12] = MELAS cybrid and Rieske KO viability enhancers – cell-based, MELAS cybrids, Rieske KO mouse fibroblasts, CellTiter-Glo, primary screen (AID 1508586;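 active means mean z-score across replicates of 1.96 or higher in either the MELAS or the Rieske mutant cell line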;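 further: z relative to plate mean and SD of compound and empty wells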); conditions: low glucose
[13] = target: NAD(+) hydrolase SARM1 (Homo sapiens) (UniProt Q6SZW1); assay: blocking NAD cleavage by SARM1 SAM-TIR – cell lysate, NAD-Glo luminescence (AID 1508614;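 active means compound whose remaining NAD level is above about 45 nM, limit read from the data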); conditions: SAM-TIR HEK293T lysate NADase, at 1 µM, stronger effect = higher value
Chain of NAD(+) hydrolase SARM1 (Homo sapiens) (Q6SZW1 whole entry, looked up): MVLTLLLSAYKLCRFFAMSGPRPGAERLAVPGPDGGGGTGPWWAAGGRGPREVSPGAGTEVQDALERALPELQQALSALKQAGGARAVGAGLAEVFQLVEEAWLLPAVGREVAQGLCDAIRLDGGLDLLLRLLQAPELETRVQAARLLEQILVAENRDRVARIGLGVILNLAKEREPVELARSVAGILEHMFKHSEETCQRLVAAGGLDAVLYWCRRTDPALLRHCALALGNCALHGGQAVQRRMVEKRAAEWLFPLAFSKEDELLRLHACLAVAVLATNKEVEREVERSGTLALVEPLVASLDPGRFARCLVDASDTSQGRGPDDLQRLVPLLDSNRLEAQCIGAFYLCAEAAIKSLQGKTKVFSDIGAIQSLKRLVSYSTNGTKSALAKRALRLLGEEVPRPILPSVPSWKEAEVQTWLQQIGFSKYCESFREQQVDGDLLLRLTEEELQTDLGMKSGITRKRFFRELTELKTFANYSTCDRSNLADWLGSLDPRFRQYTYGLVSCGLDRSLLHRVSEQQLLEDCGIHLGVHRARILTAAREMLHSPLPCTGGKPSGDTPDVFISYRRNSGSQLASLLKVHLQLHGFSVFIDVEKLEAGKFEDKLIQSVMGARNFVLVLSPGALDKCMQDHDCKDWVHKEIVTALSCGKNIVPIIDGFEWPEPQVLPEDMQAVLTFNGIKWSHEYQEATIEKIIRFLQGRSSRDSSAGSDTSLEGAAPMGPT

[14] = compounds altering viability of human ES cells (AID 493140; call rule not given here;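 further: cells exposed to compounds for four days before counting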); conditions: human embryonic stem cell survival screen; stronger effect = higher value
[15] = stronger effect = lower value, cell number ratio, induced over uninduced
[16] = measured here: relative caspase fold change +Dox/-Dox
[17] = measured here: total cells with miR-34 induction, stronger effect = lower value
[18] = measured here: total cells without miR-34 induction
[19] = MELAS cybrid survival, CellTiter-Glo 48 h, stronger effect = higher value
[20] = Rieske KO mouse fibroblast survival, CellTiter-Glo 72 h

| Structure (SMILES) | parasite load remaining [1] | viability [1] [%] | nuclear beta-catenin stimulation ([2]; at 10 µM) | nuclear beta-catenin stimulation ([2]; stimulation, at 2 µM) [%] | insulin secretion stimulation [3] | viability decrease [4] | tube area decrease [5] | GLP1 secretion stimulation [6] | inhibition of viability [7] | viability decrease (inhibition) [8] | viability decrease (inhibition) [9] | fold change [10, 15] | fold change [10, 16] | cell count [10, 17] | cell count [10, 18] | z-score [11] | z-score [12, 19] | z-score [12, 20] | remaining NAD [13] | survival [14] |
| --- | --- | --- | --- | --- | --- | --- | --- | --- | --- | --- | --- | --- | --- | --- | --- | --- | --- | --- | --- | --- |
| COc1ccccc1Oc1c(NS(=O)(=O)c2ccc(C(C)(C)C)cc2)nc(-c2ncccn2)nc1OCCO | 23% (inactive) | 71 | -2.1% (inactive) | 0.8 | 7% (inactive) | -5.8% (inactive) | 4.9% (inactive) | 0.2% (inactive) | 12.9% (inactive) | 81.4% (active) | 16.8% (inactive) | 0.921 (inactive) and 0.93 (inactive) and 0.843 (inactive) | 1.38 and 0.578 and 1.32 | 8280 and 8370 and 9010 | 8980 and 9000 and 10700 | 0.365 (inactive) | – | – | – | – |
| C=CCN1C[C@H](C(=O)N(CCCN(C)C)C(=O)NCC)C[C@@H]2c3cccc4[nH]cc(c34)C[C@H]21 | 25.1% (inactive) | 72 | -1.1% (inactive) | 0.7 | 0% (inactive) | -6.9% (inactive) | -11.9% (inactive) | 0.5% (inactive) | -2% (inactive) | 22.3% (inactive) | 59% (active) | 0.881 (inactive) | 1.06 | 8560 | 9720 | -0.085 (inactive) | -0.306 (inactive) | -1.44 | – | – |
| O=C1CC[C@@H](C(=O)O)N1 | – | – | 2.4% (inactive) | 0.7 | -1.4% (inactive) | -1.95% (inactive) | 9.1% (inactive) | -0.7% (inactive) | 11.4% (inactive) | 17.1% (inactive) | 6.75% (inactive) | 0.878 (inactive) | 0.936 | 8600 | 9800 | – | – | – | 10 nM (inactive) | – |
| CC(CNC1CCCCC1)OC(=O)c1ccccc1 (centres undefined) | 83.5% (inactive) | 92 | 0.9% (inactive) | 2.3 | 5.6% (inactive) | -14.5% (inactive) | 19.9% (inactive) | 3.9% (inactive) | -12.8% (inactive) | -11.7% (inactive) | -10.5% (inactive) | 0.95 (inactive) | 0.946 | 9180 | 9670 | – | -0.814 (inactive) | -0.57 | – | 2.08 (inactive) |
| COCC(=O)Nc1c(I)c(C(=O)NCC(O)CO)c(I)c(C(=O)N(C)CC(O)CO)c1I (centres undefined) | 103% (inactive) | 104 | 3% (inactive) | 2.8 | 3.5% (inactive) | -12.6% (inactive) | -13.9% (inactive) | -1.2% (inactive) | -4.47% (inactive) | -13% (inactive) | -7.9% (inactive) | 0.856 (inactive) | 1.69 | 8610 | 10100 | – | -0.386 (inactive) | -1.03 | – | 1.33 (inactive) |
